# Test results from the supplement of paper PMC10338343.
# ± gives the standard deviation.
# Test system: MILI (PIWIL2) piRISC loaded with L1MC piRNA (26 nt)
# Experiment: pre-steady-state target cleavage rate (min^-1); guide: L1MC piRNA 5'p-UAACUAAAUACUAUGCAAGCUGUAGG; MIWI and MILI are mouse PIWI proteins and EfPiwi is from a freshwater sponge; tags in brackets are library labels; higher = faster piRNA-guided slicing of the target
# Conditions: auxiliary factor: 500 nM mouse GTSF1
# Method in brief: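 A transcribed, DNA-blocked target RNA library (0.1 nM) and 1 nM active affinity-purified piRISC bearing one synthetic guide were incubated in HEPES–potassium acetate buffer at 33 °C for 0–8 or 0–960 min, either with or without 500 nM GTSF1 partner protein. Uncleaved targets were sequenced, normalised to depth and to weakly complementary targets, and pooled over three trials, with k3 capped at 0.0001 min^-1. The pre-steady-state cleavage rate was derived with a burst-and-steady-state fit.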
row,Sequence,pre-steady-state target cleavage rate
1,UCCUCCUGCAGCUUGCAUAGUAUUUAGUUA,0.301 ± 0.018
2,UCCUCCUACACCUAGCAUAGUAUUUAGUUA,0.205 ± 0.027
3,UCCUGGAAGAGCUUGCAUAGUAUUUUGUUA,0.21 ± 0.037
4,UCCUGGAUCAGCUUGCAUAGUAUUUAGAAA,0.138 ± 0.022
5,UCCUGGUACAGCUUGCAUAGUAUUUAGUUUA,0.375 ± 0.028
6,UCCUGGAUCAGACUUGCAUAGUAUUUAGUUA,0.254 ± 0.015
7,UCCUGGAACUCCUUGCAUAGUAUUUAGUUA,0.238 ± 0.02
8,UCCUGCUUCAGGUUGCAUAGUAUUUAGUUA,0.235 ± 0.015
9,UCCUGCUACAGGCUUGCAUAGUAUUUAGUUA,0.241 ± 0.014
10,UCCUGGAUCAGCUUGCGUAGUAUUUAGUUA,0.192 ± 0.017
11,UCCUGGAACAGCUUGCAUAGUAUGUAGUUA,0.206 ± 0.034
12,UCCUCCAACUGCUUGCAUAGUAUUUAGUUA,0.256 ± 0.017
13,UCCUGGAACACGAUGCAUAGUAUUUAGUUA,0.14 ± 0.017
14,UCCUGGUUCAGCUUGCAUACUAUUUAGUUA,0.0631 ± 0.011
15,UCCUGGUUCAGCAUGCAUAGUAUUUAGUUA,0.199 ± 0.026
16,UCCUGGAUGUCCUUGCAUAGUAUCUAGUUA,0.12 ± 0.024
17,UCCUGCUACAGCUUGCAUAGUAUUUUAGUUA,0.283 ± 0.023
18,UCCUCCUACAGCUAGCAUAGUAUUUAGUUA,0.27 ± 0.019
19,UCCUGCUACACGCUUGCAUAGUAUUUAGUUA,0.218 ± 0.032
20,UCCUGGAUCAGCUUGCAUAGUAUUUUGUUA,0.144 ± 0.019
21,UCCUGCUUCUGCUUGCAUAGUAUUUAGUUA,0.199 ± 0.016
22,UCCUCCUAGUCCUUGCAUAGUAUUUAGUAA,0.102 ± 0.018
23,UCCUGCUACAACUUGCAUAGUAUUUAGUUA,0.247 ± 0.023
24,UCCUGGAUGUGCUUCGCAUAGUAUUUAGUUA,0.155 ± 0.023
